The values below come from publication PMC11006913.

Experiment in all cases: PBM; 200 nM protein, PBS
Settings in all cases: dsDNA, one strand shown

Experiment [1] has as its target HOXC10 (Homo sapiens, UniProt Q9NYD6 254-340).
In experiment [2] the target is HOXC10 (Homo sapiens, UniProt Q9NYD6 254-340, K271E).
Experiment [3] addresses HOXD13 (Homo sapiens, UniProt P35453 263-343).
In experiment [4] the target is HOXD13 (Homo sapiens, UniProt P35453 263-343, T313A).
The target of experiment [5] is HOXD13 (Homo sapiens, UniProt P35453 263-343, T313R).
The target of the next experiment is PITX2 (Homo sapiens, UniProt Q99697 72-157).

Chain of HOXC10 (Homo sapiens, UniProt Q9NYD6 254-340) (Q9NYD6 254-340): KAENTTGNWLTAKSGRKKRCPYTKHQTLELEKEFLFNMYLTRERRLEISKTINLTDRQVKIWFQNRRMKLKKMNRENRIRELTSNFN
Chain of HOXC10 (Homo sapiens, UniProt Q9NYD6 254-340, K271E) (Q9NYD6 254-340 K271E): as the sequence (Q9NYD6 254-340) above, with K18E counted along it
Chain of HOXD13 (Homo sapiens, UniProt P35453 263-343) (P35453 263-343): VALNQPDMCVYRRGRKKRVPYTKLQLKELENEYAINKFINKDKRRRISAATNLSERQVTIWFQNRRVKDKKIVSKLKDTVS
Chain of HOXD13 (Homo sapiens, UniProt P35453 263-343, T313A) (P35453 263-343 T313A): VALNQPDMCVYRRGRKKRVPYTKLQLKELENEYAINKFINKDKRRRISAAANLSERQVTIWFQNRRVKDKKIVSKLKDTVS
Chain of HOXD13 (Homo sapiens, UniProt P35453 263-343, T313R) (P35453 263-343 T313R): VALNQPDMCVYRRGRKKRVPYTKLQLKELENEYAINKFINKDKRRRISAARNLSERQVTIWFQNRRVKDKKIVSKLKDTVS

For ATGTGCTA, the binding signal was 10.7 upbm affinity estimate (log intensity, higher = more binding, comparable within an allelic series) in the experiment with HOXC10 [1] and 10.7 upbm affinity estimate (log intensity, higher = more binding, comparable within an allelic series) with HOXC10 [2].

AAATAAAA: the binding signal in the experiment with HOXC10 [1] was 11.9 upbm affinity estimate (log intensity, higher = more binding, comparable within an allelic series); with HOXC10 [2], 11.1 upbm affinity estimate (log intensity, higher = more binding, comparable within an allelic series).

As for GGGCTACC, the binding signal with HOXC10 [1] is 10 upbm affinity estimate (log intensity, higher = more binding, comparable within an allelic series); with HOXC10 [2] it was 10.1 upbm affinity estimate (log intensity, higher = more binding, comparable within an allelic series).

With CAGCGCCC, the binding signal in the experiment with HOXC10 [1] was 9.88 upbm affinity estimate (log intensity, higher = more binding, comparable within an allelic series); in the experiment with HOXC10 [2], 9.95 upbm affinity estimate (log intensity, higher = more binding, comparable within an allelic series).

Consider GACTGGGC, for which the binding signal with HOXC10 [1] is 9.98 upbm affinity estimate (log intensity, higher = more binding, comparable within an allelic series); with HOXC10 [2], 10 upbm affinity estimate (log intensity, higher = more binding, comparable within an allelic series).

Turning to GAGCTGCC, the binding signal with HOXC10 [1] is 9.9 upbm affinity estimate (log intensity, higher = more binding, comparable within an allelic series); with HOXC10 [2] it was 9.88 upbm affinity estimate (log intensity, higher = more binding, comparable within an allelic series).

In the case of ATTACAGG, the binding signal with HOXC10 [1] is 11.1 upbm affinity estimate (log intensity, higher = more binding, comparable within an allelic series); with HOXC10 [2] it was 10.9 upbm affinity estimate (log intensity, higher = more binding, comparable within an allelic series).

Turning to GGTCCGCA, the binding signal in the experiment with HOXC10 [1] was 10 upbm affinity estimate (log intensity, higher = more binding, comparable within an allelic series); with HOXC10 [2], 10 upbm affinity estimate (log intensity, higher = more binding, comparable within an allelic series).

As to GAAGCTCC, the binding signal was 10.1 upbm affinity estimate (log intensity, higher = more binding, comparable within an allelic series) with HOXC10 [1] and 10.1 upbm affinity estimate (log intensity, higher = more binding, comparable within an allelic series) in the experiment with HOXC10 [2].

In the case of GCGACGAC, the binding signal in the experiment with HOXC10 [1] is 10.1 upbm affinity estimate (log intensity, higher = more binding, comparable within an allelic series); with HOXC10 [2], 10 upbm affinity estimate (log intensity, higher = more binding, comparable within an allelic series).

In the case of CGAGGAGC, the binding signal is 9.97 upbm affinity estimate (log intensity, higher = more binding, comparable within an allelic series) in the experiment with HOXC10 [1] and 9.97 upbm affinity estimate (log intensity, higher = more binding, comparable within an allelic series) in the experiment with HOXC10 [2].

Take AAAGATAT: the binding signal is 10.9 upbm affinity estimate (log intensity, higher = more binding, comparable within an allelic series) in the experiment with HOXC10 [1]; 10.8 upbm affinity estimate (log intensity, higher = more binding, comparable within an allelic series) in the experiment with HOXD13 [3]; 10.9 upbm affinity estimate (log intensity, higher = more binding, comparable within an allelic series) in the experiment with HOXD13 [4].

Take CCGAACTC: the binding signal with HOXC10 [1] is 9.95 upbm affinity estimate (log intensity, higher = more binding, comparable within an allelic series); in the experiment with HOXC10 [2], 10 upbm affinity estimate (log intensity, higher = more binding, comparable within an allelic series).

Consider AATAATAG, for which the binding signal was 11.5 upbm affinity estimate (log intensity, higher = more binding, comparable within an allelic series) with HOXC10 [1] and 11.2 upbm affinity estimate (log intensity, higher = more binding, comparable within an allelic series) with HOXC10 [2].

On to AATCATCA, for which the binding signal in the experiment with HOXC10 [1] is 10.9 upbm affinity estimate (log intensity, higher = more binding, comparable within an allelic series); with HOXC10 [2], 10.9 upbm affinity estimate (log intensity, higher = more binding, comparable within an allelic series).

For the sequence GCGAGTCC, the binding signal in the experiment with HOXC10 [1] was 10.1 upbm affinity estimate (log intensity, higher = more binding, comparable within an allelic series); in the experiment with HOXC10 [2] it was 10.1 upbm affinity estimate (log intensity, higher = more binding, comparable within an allelic series).

Take AGGAGTGG: the binding signal with HOXC10 [1] is 9.97 upbm affinity estimate (log intensity, higher = more binding, comparable within an allelic series); in the experiment with HOXC10 [2] it was 9.99 upbm affinity estimate (log intensity, higher = more binding, comparable within an allelic series).

For AATTGCAA, the binding signal in the experiment with HOXC10 [1] is 11.1 upbm affinity estimate (log intensity, higher = more binding, comparable within an allelic series); with HOXC10 [2], 11 upbm affinity estimate (log intensity, higher = more binding, comparable within an allelic series).

In the case of CCTTGCGA, the binding signal in the experiment with HOXC10 [1] was 10 upbm affinity estimate (log intensity, higher = more binding, comparable within an allelic series); with HOXC10 [2], 10.1 upbm affinity estimate (log intensity, higher = more binding, comparable within an allelic series).

On to CCCGTAAA, for which the binding signal was 11.3 upbm affinity estimate (log intensity, higher = more binding, comparable within an allelic series) with HOXC10 [1]; 10.6 upbm affinity estimate (log intensity, higher = more binding, comparable within an allelic series) with HOXD13 [5]; 11.9 upbm affinity estimate (log intensity, higher = more binding, comparable within an allelic series) in the experiment with HOXD13 [3]; 11.6 upbm affinity estimate (log intensity, higher = more binding, comparable within an allelic series) with HOXD13 [4].

Consider AACCTGCC, for which the binding signal with HOXC10 [1] is 10.1 upbm affinity estimate (log intensity, higher = more binding, comparable within an allelic series); with PITX2 it was 7.89 upbm affinity estimate (log intensity, higher = more binding, comparable within an allelic series); with HOXC10 [2] it was 10.1 upbm affinity estimate (log intensity, higher = more binding, comparable within an allelic series).

As to ATATCAGG, the binding signal with HOXC10 [1] is 10.6 upbm affinity estimate (log intensity, higher = more binding, comparable within an allelic series); with HOXC10 [2], 10.7 upbm affinity estimate (log intensity, higher = more binding, comparable within an allelic series).

As for TTGGCCAA, the binding signal was 9.97 upbm affinity estimate (log intensity, higher = more binding, comparable within an allelic series) with HOXC10 [1] and 9.93 upbm affinity estimate (log intensity, higher = more binding, comparable within an allelic series) with HOXC10 [2].

Turning to CGCCCCGA, the binding signal is 10.1 upbm affinity estimate (log intensity, higher = more binding, comparable within an allelic series) with HOXC10 [1] and 9.97 upbm affinity estimate (log intensity, higher = more binding, comparable within an allelic series) in the experiment with HOXC10 [2].

Regarding ATACTATA, the binding signal is 11.1 upbm affinity estimate (log intensity, higher = more binding, comparable within an allelic series) with HOXC10 [1] and 11 upbm affinity estimate (log intensity, higher = more binding, comparable within an allelic series) with HOXC10 [2].

In the case of CTCCTCTC, the binding signal with HOXC10 [1] is 10 upbm affinity estimate (log intensity, higher = more binding, comparable within an allelic series); in the experiment with HOXC10 [2], 10 upbm affinity estimate (log intensity, higher = more binding, comparable within an allelic series).

For the sequence AAAGCGGG, the binding signal with HOXC10 [1] is 9.98 upbm affinity estimate (log intensity, higher = more binding, comparable within an allelic series); with HOXC10 [2], 10.1 upbm affinity estimate (log intensity, higher = more binding, comparable within an allelic series).

Turning to AATGCTAT, the binding signal with HOXC10 [1] is 11 upbm affinity estimate (log intensity, higher = more binding, comparable within an allelic series); with HOXC10 [2], 10.9 upbm affinity estimate (log intensity, higher = more binding, comparable within an allelic series).

Regarding CCGAAGGA, the binding signal with HOXC10 [1] was 10 upbm affinity estimate (log intensity, higher = more binding, comparable within an allelic series); with HOXC10 [2] it was 9.98 upbm affinity estimate (log intensity, higher = more binding, comparable within an allelic series).

Turning to CTCTCCGA, the binding signal is 9.99 upbm affinity estimate (log intensity, higher = more binding, comparable within an allelic series) in the experiment with HOXC10 [1] and 9.97 upbm affinity estimate (log intensity, higher = more binding, comparable within an allelic series) in the experiment with HOXC10 [2].

As for CTTAAATA, the binding signal in the experiment with HOXC10 [1] is 10.9 upbm affinity estimate (log intensity, higher = more binding, comparable within an allelic series); in the experiment with HOXC10 [2] it was 10.7 upbm affinity estimate (log intensity, higher = more binding, comparable within an allelic series).

For the sequence CTTCGACC, the binding signal with HOXC10 [1] is 9.95 upbm affinity estimate (log intensity, higher = more binding, comparable within an allelic series); with HOXC10 [2] it was 10 upbm affinity estimate (log intensity, higher = more binding, comparable within an allelic series).

As for AGGCTTCC, the binding signal with HOXC10 [1] was 10.1 upbm affinity estimate (log intensity, higher = more binding, comparable within an allelic series); with HOXC10 [2], 10.1 upbm affinity estimate (log intensity, higher = more binding, comparable within an allelic series).

On to CGCCGGCC, for which the binding signal with HOXC10 [1] was 9.95 upbm affinity estimate (log intensity, higher = more binding, comparable within an allelic series); with HOXC10 [2], 9.99 upbm affinity estimate (log intensity, higher = more binding, comparable within an allelic series).

In the case of CCGGTGAC, the binding signal was 10 upbm affinity estimate (log intensity, higher = more binding, comparable within an allelic series) with HOXC10 [1] and 10 upbm affinity estimate (log intensity, higher = more binding, comparable within an allelic series) in the experiment with HOXC10 [2].

On to ATGTCATA, for which the binding signal with HOXC10 [1] was 11.1 upbm affinity estimate (log intensity, higher = more binding, comparable within an allelic series); with HOXC10 [2], 11.1 upbm affinity estimate (log intensity, higher = more binding, comparable within an allelic series).

Consider AGGCTTCG, for which the binding signal was 9.94 upbm affinity estimate (log intensity, higher = more binding, comparable within an allelic series) with HOXC10 [1] and 10 upbm affinity estimate (log intensity, higher = more binding, comparable within an allelic series) in the experiment with HOXC10 [2].

As for ATCATACA, the binding signal with HOXC10 [1] is 10.9 upbm affinity estimate (log intensity, higher = more binding, comparable within an allelic series); with HOXC10 [2], 10.8 upbm affinity estimate (log intensity, higher = more binding, comparable within an allelic series).

For CATAAATA, the binding signal with HOXC10 [1] was 12.1 upbm affinity estimate (log intensity, higher = more binding, comparable within an allelic series); with HOXC10 [2], 11.5 upbm affinity estimate (log intensity, higher = more binding, comparable within an allelic series).

As for CACTGACG, the binding signal is 10 upbm affinity estimate (log intensity, higher = more binding, comparable within an allelic series) with HOXC10 [1] and 10.1 upbm affinity estimate (log intensity, higher = more binding, comparable within an allelic series) in the experiment with HOXC10 [2].

As to AATGGTCC, the binding signal is 11 upbm affinity estimate (log intensity, higher = more binding, comparable within an allelic series) with HOXC10 [1] and 10.9 upbm affinity estimate (log intensity, higher = more binding, comparable within an allelic series) with HOXC10 [2].

As to ACGAAGCT, the binding signal with HOXC10 [1] is 10 upbm affinity estimate (log intensity, higher = more binding, comparable within an allelic series); in the experiment with HOXC10 [2], 10.1 upbm affinity estimate (log intensity, higher = more binding, comparable within an allelic series).

For GGCGCAAA, the binding signal was 10.1 upbm affinity estimate (log intensity, higher = more binding, comparable within an allelic series) in the experiment with HOXC10 [1] and 10.1 upbm affinity estimate (log intensity, higher = more binding, comparable within an allelic series) with HOXC10 [2].

On to CAGAGGGA, for which the binding signal is 10.1 upbm affinity estimate (log intensity, higher = more binding, comparable within an allelic series) with HOXC10 [1] and 10.1 upbm affinity estimate (log intensity, higher = more binding, comparable within an allelic series) with HOXC10 [2].

With CTCGGGAA, the binding signal with HOXC10 [1] was 10.1 upbm affinity estimate (log intensity, higher = more binding, comparable within an allelic series); in the experiment with HOXC10 [2], 10 upbm affinity estimate (log intensity, higher = more binding, comparable within an allelic series).

Take ATAAAGAT: the binding signal is 11.6 upbm affinity estimate (log intensity, higher = more binding, comparable within an allelic series) in the experiment with HOXC10 [1] and 11.1 upbm affinity estimate (log intensity, higher = more binding, comparable within an allelic series) with HOXC10 [2].

For CTCAGGAA, the binding signal in the experiment with HOXC10 [1] is 10.1 upbm affinity estimate (log intensity, higher = more binding, comparable within an allelic series); in the experiment with HOXC10 [2], 10 upbm affinity estimate (log intensity, higher = more binding, comparable within an allelic series).

For ATAACACC, the binding signal is 11.1 upbm affinity estimate (log intensity, higher = more binding, comparable within an allelic series) in the experiment with HOXC10 [1] and 10.8 upbm affinity estimate (log intensity, higher = more binding, comparable within an allelic series) with HOXC10 [2].
